Screening data deposited in PubChem by National Center for Advancing Translational Sciences (NCATS).
DRD3 antagonist: antagonists of human D3 dopamine receptor; P35462; D3R cells, DiscoveRx beta-arrestin luminescence, antagonist mode; active compounds read low; max response, negative = inhibition, %; 2.5% of 360,000 active; AID 652054; in the data active means max response below about -50%; inconclusive means no clear call, values can overlap the other calls; further: on the % scale 0 is the no-effect control and ±100 the full control effect
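Cells expressing the human receptor were seeded at 1500 cells/well, incubated overnight at 37 degrees C in 5% CO2, then exposed to library compounds with dopamine controls for 90 minutes at 37 degrees C before luminescent detection.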
TDP1 cell noCPT: qHTS for Inhibitors of human tyrosyl-DNA phosphodiesterase 1 (TDP1): qHTS in cells in absence of CPT; Potency, µM (doses to about 46.2 µM), for the others: at the highest dose activity change, negative = growth inhibition, hits mostly inhibitors; 15% of 420,000 active; DT40 Tdp1-/- hTDP1 cells, no CPT, ATP luminescence, 48 h; AID 686978, 2013; further: potency means the concentration at half of the fitted maximal effect; on the % scale 0 is the no-effect control and ±100 the full control effect; nearly all actives have a fitted effect of over 55% in size
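Seeded 400 DT40-hTDP1 cells/well (vehicle DMSO, no 20 nM CPT); pinned compounds; ≥48 hr at 37 °C; CellTiter-Glo luminescence as viability measure.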
DRD3 agonist: agonists of human D3 dopamine receptor. P35462. D3R DiscoveRx beta-arrestin cells, luminescence, 90 min. max activation, %. 0.58% of 410,000 active; in the data active means max activation above about 30%; further: 0% is about no effect
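Agonist-mode cell screen: cells plated at 1500/well and incubated overnight at 37 °C, then exposed to library compounds for 90 min at 37 °C. Detection reagent was added for 30–60 min at room temperature, and luminescence was read.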
ClpP mod: qHTS Assay for Activators of ClpP; ATP-dependent Clp protease proteolytic subunit (Bacillus subtilis (strain 168)), P80244; purified B. subtilis ClpP, FRET peptide cleavage, 20 min; Potency, µM (series often up to 57.5 µM), without a hit: at the top dose activity change, negative = active; 1.9% of 340,000 active; AID 651965, 2013; active means well fitted falling curve with a large enough effect; inconclusive means small, poorly fitted or top-dose-only effect; inactive means no such curve, though single readings can be large or run the other way; further: potency means the concentration at half of the fitted maximal effect; the source files actives as falling curves though it sought activators and does not explain the sign; nearly all actives have a fitted effect of over 65% in size
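ClpP 10 microg/mL final, pH 8 Tris/KCl buffer with BSA, glycerol, Tween-20; compound pinned in; FRET-FV substrate; RT 20 min; Ex320/Em430; ΔFRET vs ADEP 5.8 microM, DMSO, no enzyme.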
IL-1B inflam inh: inhibitors of inflammasome signaling (IL-1 beta secretion); THP-1 LPS/ATP IL-1B secretion, AlphaLISA, 16 h; active compounds read low; 4.7% of 360,000 active; activity change, % at 57.5 µM; in the data active means activity change below about -50%; inconclusive means mostly about -30% to -49%; further: on the % scale 0 is the no-effect control and ±100 the full control effect
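THP-1 cells pretreated 1 hr with compounds (up to 57.5 uM final), then stimulated with LPS (250 ng/mL final) plus ATP (1.25 mM final); secreted IL-1B measured by AlphaLISA after 16 hr, decreased signal indicating inhibition.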
DT40 TDP1 CPT: DT40-hTDP1 cell growth loss with CPT; Potency, µM (titrated, usually from 46.2 µM), for inactives: top-dose activity change, negative = growth inhibition, most hits filed as inhibitors; chicken DT40 Tdp1-/-;hTDP1 cells + 20 nM CPT, ATP luminescence, 48 h; AID 686979; 12% of 420,000 active; further: potency means the concentration at half of the fitted maximal effect; on the % scale 0 is the no-effect control and ±100 the full control effect; nearly all actives have a fitted effect of over 55% in size
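Chicken DT40 Tdp1-/- cells stably complemented with human TDP1 were seeded at 400 cells/well in medium containing 20 nM camptothecin, exposed to pin-transferred compounds, and grown at 37 °C for at least 48 hr. Viability was read as ATP luminescence.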
Starred values were filed as active, the others as inactive; i = inactive; ? = inconclusive; . = not tested or not shown; ! = not confirmed by another sample; [ ] = remark or other dose. Rows were chosen to be rich in hits. Some 21% of all compounds tested hit in one or more screens of this group. Unless noted, the call rests on the fitted dose curve; in most records, active means well fitted inhibition curve with a large enough effect; inconclusive means small, poorly fitted or top-dose-only effect; inactive means flat fitted curve, though single readings scatter.

SMILES	DRD3 antagonist	TDP1 cell noCPT	DRD3 agonist	ClpP mod	IL-1B inflam inh	DT40 TDP1 CPT
CCCS(=O)(=O)Nc1ccc(Nc2c3ccccc3nc3ccccc23)c(OC)c1	-22.4	0.164µM*	-16.7	-28.7%	-93.8*	0.164µM*
Cc1ccc(Cn2c(C)c(CNCc3ccccc3F)c(C(=O)O)c2C)cc1	.	?	3.5	1.4%	.	?
COc1ccc(C(NC(=O)C(C)C)c2ccc3cccnc3c2O)cc1 (stereo not drawn)	1.8	0.461µM*	6.2	.	137.9	0.731µM*
COC(=O)c1ccc(OC(=O)CS(=O)c2ccccc2[N+](=O)[O-])cc1 (stereo not drawn)	12.0	25.9µM*	-2.9	.	-0.6	?
O=C(Nc1ccon1)c1cc(-c2ccccc2)nc2ccccc12	1.3	?	7.4	-22.5%	-11.7	-23.1%
C=CCON1C(=O)C(=O)N(OCC=C)[C@H]2CCCC[C@H]21	17.0	-5.0%	0.0	-0.3%	0.0	4.0%
CCc1ccc(C(=O)C(C)CN2CCCCC2)cc1 (stereo not drawn)	.	?	-21.6	.	.	?
COc1cccc(C2=N/C(=C\N(C)C)C(=O)O2)c1	-2.3	23.1µM*	3.6	-1.6%	-61.0*	?
O=C(c1cccc(Cl)c1Cl)N(Cc1ccco1)Cc1cccs1	.	11.2µM*	.	-2.5%	.	?
COC(=O)c1ccc(Cl)cc1NC(=O)NCc1c(-n2cccc2)sc2c1CCCC2	.	?	3.4	-6.9%	.	?
O=C(CNC(=O)c1cccc(-n2cnnn2)c1)Nc1ccc(F)c(F)c1	?	-5.8%	-20.0	0.0%	-2.1	-9.2%
COc1cc(NC(=O)Cn2nc(C(F)(F)F)c3c2CCCC3)cc(OC)c1OC	-18.8	10.3µM*	0.4	2.0%	-11.8	23.1µM*
CCc1ccccc1NC(=O)C1=CC(c2ccc3c(c2)OCO3)=NS(=O)(=O)N1C	.	-28.6%	-17.5	-1.7%	.	?
CCc1ccc(NC(=O)Nc2ccon2)cc1	4.6	-23.3%	0.9	0.1%	?	?
O=C(c1cc(F)ccc1F)C1CCCN(C(=O)CCc2cnccn2)C1 (stereo not drawn)	-5.4	-21.3%	12.4	.	16.1	-7.3%
CCCCCCCCCCCCCC(=O)N[C@@H](C)[C@H](O)c1ccccc1	.	-23.2%[4.12 µM]	.	.	.	0.1%[4.12 µM]
C=CCSC1=C(C#N)C(c2ccccc2Cl)C(C(=O)c2cccs2)C(O)(C(F)(F)F)N1 (stereo not drawn)	-1.2	16.4µM*	-4.2	2.1%	10.4	?
O=C(O)CCC(=O)OCCCc1cc2ccccc2c(=O)o1	5.6	-5.7%	-3.7	-20.9%	35.7	-14.1%
CCOC(=O)c1cccc(NC(=O)CSc2nc3cc4ccccc4cc3[nH]2)c1	.	23.1µM*	5.7	3.8%	.	?
COc1ccc(-c2nnc(-c3cc(OC)c(OC)c(OC)c3)o2)cc1OC	52.6	14.6µM*	5.0	?	.	14.6µM*
O=C(N/N=C/c1cc2c(cc1Br)OCO2)c1cccnc1	-0.5	?	-7.7	-1.1%	?	4.9%
O=c1c2ccccc2n2c(-c3ccc(Cl)cc3)nnc2n1CCc1ccccc1	.	18.4µM*	-7.6	-12.6%	.	?
Cc1c(C(=O)Nc2ccc3c(c2)OCO3)sc2nc(-c3ccccc3)cn12	19.9	?	-3.1	105.5%	-4.0	?
Cc1ccccc1CCNC(=O)c1cc(C2CC2)nc2c1cnn2C(C)C	14.5	?	-6.1	3.4%	-23.7	20.6µM*
COc1ccc(C)cc1NS(=O)(=O)c1ccc2c(c1)[C@H]1C=CC[C@H]1[C@@H](c1cccc(Cl)c1)N2	.	20.6µM*	7.8	-1.5%	.	13µM*
SMILES	DRD3 antagonist	TDP1 cell noCPT	DRD3 agonist	ClpP mod	IL-1B inflam inh	DT40 TDP1 CPT
NS(=O)(=O)c1cccc(NC(=O)CCSc2ccc(Cl)cc2)c1	-14.7	11.6µM*	-3.7	-2.4%	19.6	?
CCOc1ccc(CN2C(=O)c3ccccc3C2C(=O)NC(C)CC)cc1OC (stereo not drawn)	-63.1*	-19.5%	0.4	.	20.8	6.3%
COc1ccc(C2/C=C\CN(CC3CC3)CC(=O)N2Cc2ccc(F)cc2)cc1 (stereo not drawn)	4.5	?	3.1	-0.6%	-23.1	?
Cc1c(CN2CCN(CC(C)C)C(CCO)C2)[nH]c2ccc(Cl)cc12 (stereo not drawn)	3.7	?	-9.2	.	-13.7	-3.5%
COc1ccc(CCC(=O)NCc2ccc3c(c2)CCN3C(=O)c2cccc(C)c2)cc1	.	4.61µM*	14.9	-8.5%	.	5.8µM*
C=CCOC(=O)C1=C[C@H](c2coc3ccccc3c2=O)[C@@H](CCCO)[C@H](OCC)O1	32.3	-15.5%	5.2	0.9%	28.4	-23.2%
CCc1ccccc1NC(=O)CN1C(=O)CCn2nc(-c3cccn3C)cc21	.	-2.0%	3.8	0.6%	.	1.1%
Cc1ccc(Nc2nc3ccccc3nc2-n2nc(C)cc2C)cc1	-11.3	-7.6%	-1.1	-7.1%	5.3	-0.4%
C(=C\c1ccccc1)/CN1CCN(C(c2nnnn2Cc2ccccc2)C2CC2)CC1 (stereo not drawn)	-61.7*	16.4µM*	-3.6	0.7%	?	16.4µM*
COc1ccc(C)cc1NC(=O)Nc1cccc(-c2noc(C)n2)c1	.	?	-15.3	1.8%	.	?
CC1CCCN(CC(=O)Nc2cccc([N+](=O)[O-])c2)C1 (stereo not drawn)	0.0	-13.4%	-28.7	-1.9%	-11.7	-13.0%
O=C(c1ccc2c(c1)OCO2)N1CCN(CCN2C(=O)c3cccc4cccc(c34)C2=O)CC1	4.6	-28.8%	0.3	.	19.7	12.5%
CN1C(C(=O)Nc2ccc(OC(F)(F)F)cc2)=CC(c2cccs2)=NS1(=O)=O	15.4	3.66µM*	7.3	0.1%	-4.0	?
COC(=O)c1ccccc1NC(=O)CCc1c(C)nc2c(c(C)nn2-c2ccccc2)c1C	.	-8.3%	2.9	-11.1%	.	2.4%
CCOC(=O)c1ccc(N=Cc2nc3ccccc3n2C)cc1	0.0	18.4µM*	-0.6	-4.7%	-13.9	?
CC(=O)Nc1ccc(C=CC=Cc2cccc([N+](=O)[O-])c2)cc1	35.3	?	-13.8	1.4%	-96.6*	29.1µM*
